High-throughput results from PubChem BioAssay.
In the library only some 19% were active in any assay of this set; here they are far more common.
HT1080 IDH1KD tx: HT-1080 IDH1 knockdown cell toxicity (counter line). Potency, µM (doses to about 46.1 µM), inactives show at the highest dose activity, negative = toxicity, most hits filed as cytotoxic. 2% of 360,000 active. AID 686971. HT-1080 IDH1 knockdown viability, ATP luminescence, 48 h;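 note: potency is the fitted concentration of half-maximal effect; 0% = DMSO wells and -100% = cell-free medium wells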
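Knockdown cells (IDH1KD HT-1080) received compounds 2 h after plating at 750 cells/well and were kept 48 h at 37 °C in 5% FBS RPMI. A CellTiter-Glo luminescence read gave % activity for curve fitting.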
TDP1 cell CPT: growth inhibition of DT40 Tdp1-/-;hTDP1 cells with camptothecin (screen for TDP1 inhibitors) | AID 686979 | 12% of 420,000 active | Potency, µM (doses to about 46.2 µM), inactives show top-dose activity change, negative = growth inhibition, hits mostly inhibitors | chicken DT40 Tdp1-/-;hTDP1 cells + 20 nM CPT, ATP luminescence, 48 h; note: potency is the fitted concentration of half-maximal effect; nearly all actives have a fitted effect of over 55% in size
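Chicken DT40 Tdp1-/- cells complemented with human TDP1, 400 cells/well, exposed to compounds plus 20 nM camptothecin for at least 48 h at 37 C; viability read as ATP content by CellTiter-Glo luminescence.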
DT40 TDP1 no CPT: qHTS for Inhibitors of human tyrosyl-DNA phosphodiesterase 1 (TDP1): qHTS in cells in absence of CPT | Potency, µM (series often up to 46.2 µM), for inactives: at the highest dose activity change, negative = growth inhibition, usual class: inhibitors | 15% of 420,000 active | DT40 Tdp1-/- hTDP1 cells, no CPT, ATP luminescence, 48 h; note: potency is the fitted concentration of half-maximal effect; nearly all actives have a fitted effect of over 55% in size
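Camptothecin absent (DMSO only). Human TDP1-complemented DT40 knockout cells, 400 cells/well, 37 °C for minimum 48 hr; ATP measured via CellTiter-Glo, 30 min dark incubation, luminescence.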
uPA generation: cell surface uPA generation inhibition. AID 540303. Potency, µM (titrated, usually from 38.3 µM), without a hit: at the highest dose activity change, negative = inhibition, hits mostly inhibitors. cell surface uPA generation assay, qHTS. 0.31% of 330,000 active; active = well fitted inhibition curve with a large enough effect; inconclusive = small, poorly fitted or top-dose-only effect; inactive = no such curve, though single readings can be large or run the other way; tested in mouse RAW 264.7 cells; note: potency is the fitted concentration of half-maximal effect; nearly all actives have a fitted effect of over 55% in size
IL1B secr inh: inflammasome signaling inhibition, IL-1 beta readout. THP-1 LPS/ATP IL-1B secretion, AlphaLISA, 16 h; active compounds read low. activity change, % at 57.5 µM. 4.7% of 360,000 active. AID 743279; in the data active = activity change below about -50%; inconclusive = mostly about -30% to -49%
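THP-1 cells pretreated 1 hr with compounds (up to 57.5 uM final), then stimulated with LPS (250 ng/mL final) plus ATP (1.25 mM final); secreted IL-1B measured by AlphaLISA after 16 hr, decreased signal indicating inhibition.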
HT1080NT lethal: kills 2HG-producing HT-1080-NT fibrosarcoma cells; AID 686970; HT-1080-NT fibrosarcoma viability, CellTiter-Glo ATP luminescence, 48 h; Potency, µM (top dose mostly 46.1 µM), for the others: at the top dose activity, negative = less viability, usual class: cytotoxic; 1.6% of 360,000 active;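 note: NT is the 2HG producing partner of a matched IDH1 knockdown line; potency is the fitted concentration of half-maximal effect; 0% = DMSO-treated cells and -100% = media-only wells without cells; nearly all actives have a fitted effect of over 55% in size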
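Toxicity toward the 2HG-producing NT line was scored as %Activity, normalised to DMSO and no-cell wells, from CellTiter-Glo luminescence after 48 hours' treatment.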
An asterisk follows results filed as active. Unless noted, calls come from the whole dose curve; as a rule, active = well fitted curve in the direction sought with a large enough effect; inconclusive = small, poorly fitted or top-dose-only effect, or another doubt; inactive = no such curve, though single readings can be large; an effect the other way counts as inactive or inconclusive. Unless noted, % is set by controls: 0 for no effect and ±100 for the full control effect.

How did Cc1nc(-c2cccc(S(=O)(=O)N3CC(C)CC(C)C3)c2)cs1 (stereo not drawn) do in these assays?
HT1080 IDH1KD tx: -2%; TDP1 cell CPT: inconclusive; DT40 TDP1 no CPT: 13µM*; uPA generation: -5%; IL1B secr inh: 9; HT1080NT lethal: 4%

How did CC(C)(C)c1nnc(N/N=C/c2ccccc2)n(N)c1=O do in these assays?
HT1080 IDH1KD tx: 2%; TDP1 cell CPT: -1%; DT40 TDP1 no CPT: inconclusive; uPA generation: 4%; IL1B secr inh: -7; HT1080NT lethal: 5%

What do the screens show for `Nc1ncncc1-c1ccc2ccccc2c1`?
HT1080 IDH1KD tx: 0%; TDP1 cell CPT: -23%; DT40 TDP1 no CPT: inconclusive; uPA generation: 17%; IL1B secr inh: inconclusive; HT1080NT lethal: 6%

What do the screens show for `CCOC(=O)N1CCC(NC(=O)c2c(C)nn(-c3cccc(C)c3)c2-n2cccc2)CC1`?
TDP1 cell CPT: 21µM*; DT40 TDP1 no CPT: 18µM*

Results for Cc1ccc(-c2cc(C(=O)N/N=C/c3ccc([N+](=O)[O-])o3)c3ccccc3n2)o1 ?
HT1080 IDH1KD tx: inconclusive; TDP1 cell CPT: 18µM*; DT40 TDP1 no CPT: 13µM*; uPA generation: -18%; IL1B secr inh: inconclusive; HT1080NT lethal: inconclusive

Results for O=C(C1CCCN(c2ncnc3c2nc2n3CCCCC2)C1)N1CCN(c2ccccc2)CC1 (stereo not drawn) ?
HT1080 IDH1KD tx: 0%; TDP1 cell CPT: inconclusive; DT40 TDP1 no CPT: 2.1µM*; uPA generation: 5%; IL1B secr inh: 11; HT1080NT lethal: 12%

How did CSc1ncc(Cl)c(C(=O)Nc2c(C(=O)c3ccc(C)c(F)c3)oc3ccccc23)n1 do in these assays?
TDP1 cell CPT: 5%; DT40 TDP1 no CPT: 7%

What do the screens show for `CN1CCN(c2ccc(NC(=O)c3ccc(-c4ccc(Br)cc4)o3)cc2)CC1`?
HT1080 IDH1KD tx: 23µM*; TDP1 cell CPT: inconclusive; DT40 TDP1 no CPT: 29µM*; uPA generation: -1%; IL1B secr inh: -92*; HT1080NT lethal: 15µM*

Results for Cc1cc(OCC(=O)OCC(=O)N2CCc3ccccc3C2)ccc1Cl ?
HT1080 IDH1KD tx: 3%; TDP1 cell CPT: 7%; DT40 TDP1 no CPT: 16%; uPA generation: -21%; IL1B secr inh: 42; HT1080NT lethal: 2%

Results for COc1ccc(N2CCN(S(=O)(=O)c3ccc(OC)c(-c4noc(C)n4)c3)CC2)cc1 ?
TDP1 cell CPT: -14%; DT40 TDP1 no CPT: -20%

How did O=C(CSc1ncc(-c2ccccc2)[nH]1)Nc1ccc(Cl)cc1 do in these assays?
TDP1 cell CPT: 21µM*; DT40 TDP1 no CPT: inconclusive

How did CCc1cc(C(=O)N2CCCC(CCC(=O)NCc3cccc(OC)c3)C2)no1 (stereo not drawn) do in these assays?
HT1080 IDH1KD tx: 8%; TDP1 cell CPT: -3%; DT40 TDP1 no CPT: -19%; uPA generation: -1%; IL1B secr inh: 1; HT1080NT lethal: -14%

How did CC(=O)N1CCC2(CC1)CC(=O)c1cc(Cl)ccc1O2 do in these assays?
HT1080 IDH1KD tx: 8%; TDP1 cell CPT: -15%; DT40 TDP1 no CPT: -16%; uPA generation: 4%; IL1B secr inh: 16; HT1080NT lethal: 4%

How did COc1ccc(O)c(CN2CCN(C/C=C/c3ccccc3)CC2)c1 do in these assays?
HT1080 IDH1KD tx: inconclusive; TDP1 cell CPT: -24%; DT40 TDP1 no CPT: -28%; IL1B secr inh: -15; HT1080NT lethal: 11%

How did O=c1c(O)cccc2cc(O)c(O)c(O)c12 do in these assays?
HT1080 IDH1KD tx: -15%; TDP1 cell CPT: inconclusive; DT40 TDP1 no CPT: 21µM*; uPA generation: inconclusive; IL1B secr inh: 0; HT1080NT lethal: inconclusive

What do the screens show for `COc1ccc(OC)c(CCNC(=O)CCc2cn(C)c3ccccc23)c1`?
HT1080 IDH1KD tx: 18%; TDP1 cell CPT: -28%; DT40 TDP1 no CPT: inconclusive; uPA generation: 4%; IL1B secr inh: 1; HT1080NT lethal: 18%

How did O=c1[nH]c(-c2ccccc2)nc2sc(-c3ccccc3)cc12 do in these assays?
HT1080 IDH1KD tx: -14%; TDP1 cell CPT: 10µM*; DT40 TDP1 no CPT: 6.5µM*; uPA generation: -20%; IL1B secr inh: -8; HT1080NT lethal: -14%
